From PubChem BioAssay AID504339 (National Center for Advancing Translational Sciences (NCATS), 2011)
About 17,000 (4.4%) of roughly 390,000 compounds were called active. About 8% were inconclusive and are not listed. The list comes from a sample in which actives are over-represented; it also holds similar structures and randomly drawn compounds. A call without a number means that no potency is given here. Unmarked numbers belong to inactive results. The call rests on the fitted dose curve; in most records, active means well fitted inhibition curve with a large enough effect; inconclusive means small, poorly fitted or top-dose-only effect; inactive means no such curve, though single readings can be large or run the other way.

Target: Lysine-specific demethylase 4A (Homo sapiens) (UniProt O75164)
Sequence (O75164 whole entry, looked up, the tested form may be a part): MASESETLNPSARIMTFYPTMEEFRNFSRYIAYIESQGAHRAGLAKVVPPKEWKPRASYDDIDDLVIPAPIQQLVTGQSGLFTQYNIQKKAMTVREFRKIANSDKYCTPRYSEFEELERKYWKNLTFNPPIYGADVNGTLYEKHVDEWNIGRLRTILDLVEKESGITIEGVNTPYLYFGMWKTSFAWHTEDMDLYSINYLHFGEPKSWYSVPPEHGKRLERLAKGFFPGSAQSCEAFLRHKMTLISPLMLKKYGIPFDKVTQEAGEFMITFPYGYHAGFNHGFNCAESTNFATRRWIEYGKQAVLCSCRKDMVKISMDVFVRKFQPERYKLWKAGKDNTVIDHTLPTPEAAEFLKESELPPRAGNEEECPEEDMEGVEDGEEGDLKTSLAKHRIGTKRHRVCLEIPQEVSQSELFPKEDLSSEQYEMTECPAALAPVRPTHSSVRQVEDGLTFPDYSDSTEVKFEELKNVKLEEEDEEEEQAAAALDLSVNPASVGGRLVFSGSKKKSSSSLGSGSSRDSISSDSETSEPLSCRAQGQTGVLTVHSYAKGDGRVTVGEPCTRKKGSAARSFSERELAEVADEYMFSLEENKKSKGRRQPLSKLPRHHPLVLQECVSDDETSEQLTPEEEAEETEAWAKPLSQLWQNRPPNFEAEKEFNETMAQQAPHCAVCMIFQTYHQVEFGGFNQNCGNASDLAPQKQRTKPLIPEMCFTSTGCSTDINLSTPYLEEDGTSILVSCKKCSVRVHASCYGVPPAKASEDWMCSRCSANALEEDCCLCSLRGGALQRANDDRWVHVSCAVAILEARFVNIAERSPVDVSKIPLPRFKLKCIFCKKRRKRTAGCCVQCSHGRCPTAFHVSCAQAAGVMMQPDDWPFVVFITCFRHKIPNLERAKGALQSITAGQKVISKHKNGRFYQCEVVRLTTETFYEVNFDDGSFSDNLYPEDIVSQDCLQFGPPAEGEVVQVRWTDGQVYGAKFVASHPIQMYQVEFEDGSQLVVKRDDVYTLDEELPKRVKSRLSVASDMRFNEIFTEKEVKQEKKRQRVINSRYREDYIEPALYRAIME
Test: qHTS Assay for Inhibitors of JMJD2A-Tudor Domain; further: nearly all actives have a fitted effect of over 50% in size
Conditions: AlphaScreen JMJD2A-Tudor / H3K4me3 peptide binding; series mostly up to 114 µM
Potency means the concentration at half of the fitted maximal effect.

Structure (SMILES) | Potency | activity change, negative = inhibition
COc1cc(CN(CC2CCCO2)C(=O)c2ccccc2F)cc(OC)c1OC (stereo not given) | inactive | –
C=C1CCN(Cc2ccc(OC)cc2)S(=O)(=O)c2ccccc21 | inactive | –
Cc1cc(C)c2c(-c3ccc(F)cc3)c(C#N)c(=O)n(C)c2n1 | inactive | –
COc1ccc(CN2CCN(Cc3cn(C)nc3-c3ccccc3)CC2CCO)c(C)c1C (stereo not given) | inactive | –
COc1cccc2cc(-c3cc(=O)oc4cc(C)c(O)cc34)oc12 | inactive | –
CCOc1ccccc1N1C(=O)CC(Sc2nccc(C)n2)C1=O (stereo not given) | inactive | –
O=c1[nH]c2ccccc2s1 | inactive | –
O=C(NCc1ccccc1)C(=O)NCC(c1ccco1)S(=O)(=O)c1ccc(Cl)cc1 (stereo not given) | inactive | –
COc1ccc(/C=C2/C(=O)OCc3cc(OC)c(OC)cc32)c(OC)c1 | inactive | –
NC(=O)c1c(Nc2nc3c(F)cccc3s2)sc2c1CCCC2 | inactive | –
CN1C2CCC1CC(NC(=O)c1ccc([N+](=O)[O-])cc1)C2 (stereo not given) | inactive | –
CCOc1cccc(-c2nnc(SCC(=O)NC3CC3)n2C)c1 | inactive | –
Cc1ccccc1OCc1nc2c3cnn(-c4ccccc4F)c3ncn2n1 | inactive | –
Cc1c(OC(C)C(=O)N[C@@H](Cc2ccccc2)C(=O)O)ccc2c3c(c(=O)oc12)CCCC3 (stereo not given in full) | inactive | –
CCOc1ccc(C(=O)N(Cc2ccc(N(C)C)cc2)C2CCS(=O)(=O)C2)cc1 (stereo not given) | inactive | –
CCn1cc(C(=O)N2CCN(c3cc(C)ccc3C)CC2)c(=O)c2cc(S(=O)(=O)N(C)C3CCCCC3)ccc21 | inactive | –
CCCS(=O)(=O)Nc1cccc(-c2cn3ccsc3n2)c1 | inactive | –
Cc1ccccc1Nc1nc(N)nc(CN2CCN(c3ccccn3)CC2)n1 | 56.2 µM (active) | –
COC(=O)c1ccc(COc2ccc(/C=C/C(=O)c3ccc(OC)c(CSCC(=O)O)c3)cc2OC)cc1 | 50.1 µM (active) | –
CCOC(=O)c1cnc2c(C)cc(Cl)cc2c1NCCc1ccc(OC)c(OC)c1 | inactive | –
Cc1ccccc1CNC(=O)c1cccc(NC(=O)c2nsc3ccccc23)c1 | inactive | –
COc1ccc(-c2nnc(SCC(=O)c3ccco3)n2-c2ccccc2)cc1 | 56.2 µM (active) | –
CCCCCCSc1ccc([C@@H]2[C@H]3C(=O)N(CC)C(=O)[C@H]3[C@]3(C(=O)OC)CCCCN23)cc1 | inactive | –
C=CCn1c(SCc2cccc(F)c2)nc2cc(C(=O)N3CCC(C(N)=O)CC3)ccc2c1=O | inactive | –
Cc1ccc(NC(=S)N(Cc2ccco2)C(C)c2cccs2)cc1 (stereo not given) | inactive | –

Structure (SMILES) | Potency | activity change, negative = inhibition
CCc1ccc(CN(Cc2ccco2)C(=O)c2ccccc2Cl)cc1 | inactive | –
Oc1ccc(C2Nc3cccc4cccc(c34)N2)cc1 | 44.7 µM (active) | –
COc1ccc(-c2cc(=O)oc3cc(OC(C)C(=O)Nc4ccc(CN5CCOCC5)cc4)ccc23)cc1 (stereo not given) | inactive | –
COc1ccc(CCNC(=O)c2ccc(-n3c(C)cc4c3CCCC4)cc2)cc1OC | inactive | –
COc1cc(COCC(O)CN2CCN(Cc3ccc4c(c3)OCO4)CC2)cc(OC)c1OC (stereo not given) | inactive | –
COc1ccc(CCN2C(=O)N(c3cccc(OC)c3)C(=O)C2CC(=O)Nc2ccccc2)cc1 (stereo not given) | inactive | –
COc1ccccc1-n1ccnc1SCC(=O)NC(C)(C)C | inactive | –
CCOc1ccc2nc(N3CCC(C(=O)Nc4cc(C)ccc4C)CC3)sc2c1 | inactive | –
CC(=O)c1ccc(NC(=O)Cn2c(=O)oc3ccccc32)cc1 | inactive | –
COc1ccc(-c2noc(-c3ccc(N4CCN(c5ccccc5)CC4)c([N+](=O)[O-])c3)n2)cc1OC | inactive | –
Cc1nn(C(C)C(=O)NCCc2ccccc2)c(=O)c2c1sc1ccccc12 (stereo not given) | inactive | –
Cc1oc(-c2ccccc2)nc1Cn1c(SCc2cccc(C(F)(F)F)c2)nc2cccnc21 | inactive | –
CCn1c2ccccc2c2nnc(SCC(=O)O)nc21 | inactive | –
Cc1cc(NC(=O)CCN2CCN(Cc3ccccc3)CC2)ccc1Br | inactive | –
COc1ccc(C/C(C)=N/NC(=O)c2ccncc2)cc1 | 10 µM (active) | –
CC(C)(C)OC(=O)N1CCC(c2c(C(=O)NCCc3ccsc3)cnn2-c2ccc(F)cc2F)CC1 | inactive | –
COc1ccc2c(c1)c(N1CCCC1=O)c(C(=O)Nc1ccc(OC)c(Cl)c1)n2C | inactive | –
CC(C)c1ccc(OCC(O)Cn2cnc3ccccc32)cc1 (stereo not given) | inactive | –
COc1cc(C2C(C(=O)c3ccc(C)o3)=C(O)C(=O)N2CCc2ccccc2)ccc1O (stereo not given) | 17.8 µM (active) | –
CC(C)(C)c1ccc(NC(=O)COC(=O)CCc2nc3ccccc3c(=O)[nH]2)cc1 | inactive | –
O=C(c1ccc(F)cc1)N1CCC(n2nnc3ccccc32)CC1 | inactive | –
COc1ccc(-c2cc(C(=O)NC(C(=O)O)C(C)C)c(C)o2)cc1OC (stereo not given) | inactive | –
CCOc1cc2[nH]c(=S)n(CCN3CCCCC3C)c(=O)c2cc1OCC (stereo not given) | inactive | –
Cc1cnc(NC(=O)c2ccccn2)s1 | 56.2 µM (active) | –
O=C(CSc1nccn1-c1cccc(F)c1)NC1CCCC1 | inactive | –

Structure (SMILES) | Potency | activity change, negative = inhibition
Cc1ccc(S(=O)(=O)N2CCN(C(=O)N3CCOCC3)CC2)c(C)c1 | inactive | –
CN(C)[C@@H]1C(=O)C(C(N)=O)=C(O)[C@@]2(O)C(=O)C3=C(O)c4c(O)ccc(Cl)c4[C@@H](O)[C@H]3C[C@@H]12 | 25.1 µM (active) | –
COc1ccc(CCNC(=O)Cn2c(=O)cc(C(F)(F)F)c3c(C)nn(C)c32)c(OC)c1 | inactive | –
Cc1ccc(C(=O)NC2CCN(C#N)CC2)cc1 | inactive | –
CCOc1cc(C2c3c(-c4ccc(Br)cc4)n[nH]c3C(=O)N2c2ccc(Cl)cc2)ccc1O (stereo not given) | inactive | –
OCCn1c(-c2ccccc2)csc1=Nc1ccccc1 | 56.2 µM (active) | –
CCOC(=O)c1cccc(NS(=O)(=O)c2cc(-c3cnc(C)o3)ccc2OC)c1 | inactive | –
Cc1cccc(NC(=O)CN(c2ccc(C(C)C)cc2)S(=O)(=O)c2c(C)nn(C)c2C)c1C | inactive | –
COc1ccccc1C(=O)NCCn1cc(SCc2ccccc2Cl)c2ccccc21 | inactive | –
COc1cccc(N2CCN(c3ccc4nnc(CCC(=O)N5CCN(C)CC5)n4n3)CC2)c1 | inactive | –
Nc1ccc(Nc2ccccc2)cc1 | 39.8 µM (active) | –
CCOC(=O)c1cccc(NS(=O)(=O)c2cn(C)c(C)n2)c1 | inactive | –
Cc1ccc(N=Nc2c(C)[nH]n(-c3ccccc3)c2=O)cc1 | 6.31 µM (active) | –
Cc1c(CCNC(=O)c2ccc(C(F)(F)F)cc2)sc2nc(-c3ccc(F)cc3)nn12 | inactive | –
CCc1nnc(NC(=O)C2CC(=O)N(c3ccc4c(c3)OCCO4)C2)s1 (stereo not given) | 25.1 µM (active) | –
O=C(Nc1nnc(Cc2ccccc2)s1)c1cnccn1 | 50.1 µM (active) | –
COc1ccccc1-n1ccnc(SCC(=O)NC2CCCCC2)c1=O | 35.5 µM (active) | –
Cn1c(=O)[nH]c(=O)c2c1nc(N1CCN(CCO)CC1)n2CCSc1nc2ccccc2s1 | inactive | –
COc1cc(C(=O)N2CCN(c3ccc(Nc4ccc(C)cc4)nn3)CC2)cc(OC)c1OC | inactive | –
CCCCCCC1(C)NC(c2ccc3c(c2)OCO3)=CC(c2ccccc2O)N1 (stereo not given) | – | -14.6% [at 57.1 µM]
CCCCNC(=O)C1CCC(CNS(=O)(=O)c2ccc(NC(C)=O)cc2)CC1 (stereo not given) | inactive | –
CCOC(=O)c1nnn(CC(=O)NC(=O)Nc2ccccc2F)c1C(=O)OCC | inactive | –
Cc1ccc(C)c(N2CCN(C(=O)Cn3ncc4c(=O)oc5ccc(C)cc5c43)CC2)c1 | inactive | –
COc1ccc(OC)c(-n2nnc3c(sc4nc(C)c(Br)c(C)c43)c2=O)c1 | inactive | –
CC(C)c1cc(N=O)cc(C(C)C)c1O | inactive | –

Structure (SMILES) | Potency | activity change, negative = inhibition
CCOc1ccc(CNC(=O)c2cc(=O)[nH]c3ccc(S(=O)(=O)N4CCCCC4)cc23)cc1 | inactive | –
CCOc1ccccc1/C=c1\sc2nc(-c3ccco3)nn2c1=O | 56.2 µM (active) | –
CCN(CC)CCNC(=O)Cn1cnc2sc(C)c(S(=O)(=O)N3CCOCC3)c2c1=O | inactive | –
O=C(Nc1ccccc1Br)c1cc(CN2CCCC2)on1 | inactive | –
CCCC(=O)C1=C(N(C)c2ccccc2)CC(C)(C)C(C(=O)OC)C1=O (stereo not given) | inactive | –
CCCC/S(C)=N/S(=O)(=O)c1ccc(C)cc1 (stereo not given) | inactive | –
Cc1ccc(S(=O)(=O)n2nc(C)c(S(=O)(=O)N3CCCCCC3)c2C)cc1 | inactive | –
COCCNC(=O)c1ccc2c(c1)N(Cc1cccc(Cl)c1)C(=O)c1ccccc1S2(=O)=O | inactive | –
CC(=O)c1c(C)[nH]c(=S)c(C#N)c1-c1ccc(F)cc1 | 5.62 µM (active) | –
COc1ccc(CCC(=O)NCc2ccc3c(c2)CCN3C(=O)c2ccc(F)cc2)cc1 | inactive | –
O=[N+]([O-])c1ccccc1S(=O)(=O)Nc1cccc2cccnc12 | 56.2 µM (active) | –
C=CCc1ccc(OCC(O)CN2CCN(Cc3ccccc3)CC2)c(OC)c1 (stereo not given) | inactive | –
Cc1cc(C)c(NC(=O)Cn2c(SCC(=O)NCc3ccccc3)nc3ccccc32)c(C)c1 | inactive | –
CCOC(=O)c1[nH]cnc1C(=O)NC1CCCCC1 | 3.98 µM (active) | –
CCc1ccc(CNCc2c(C(=O)O)n(Cc3ccc(F)cc3Cl)c3cc(OC)ccc23)cc1 | inactive | –
COc1cc(C(=O)N2CCN(C(=O)COc3cccc(C)c3)CC2)cc(OC)c1OC | inactive | –
O=C(CCS(=O)(=O)c1ccc(Br)cc1)NCCc1ccc(Cl)cc1 | 63.1 µM (active) | –
Cc1ccc(OCCCC(=O)Nc2ccc(N3CCOCC3)cc2)cc1 | inactive | –
Nc1ccc(S(=O)(=O)NC(=O)c2ccccc2)cc1 | inactive | –
CCOc1ccc(NC(=O)c2ncoc2-c2ccco2)cc1 | inactive | –
COc1ccc(Cl)cc1NC(=O)CSc1nc(-c2cccs2)cc(C(F)(F)F)n1 | inactive | –
COCCNC(=S)Nc1cc(S(=O)(=O)N2CCOCC2)ccc1N1CCCCC1 | 79.4 µM (active) | –
O=C(CN1C(=O)COc2ccc(S(=O)(=O)N3CCCCCC3)cc21)N1CCN(c2cccc(C(F)(F)F)c2)CC1 | inactive | –
COCCn1c(CCC(=O)Nc2cc(C)ccc2C)nc2cccnc21 | inactive | –
COc1cc(NC(=O)CSc2nc3nc(C)c(Cc4ccc(C)cc4)c(C)n3n2)cc(OC)c1OC | inactive | –
